TWEAK Fn14 block – inhibitors of TWEAK-Fn14 interaction signaling; inhibition, % at 10 µM; TWEAK-stimulated Fn14 reporter cells, luciferase luminescence, 8 h; 360,000 tested, 2% active; AID 1159606; in the data active = inhibition above about 50%
PAX8 inh HTS – lowers PAX8-driven luciferase in RMG-I cells | inhibition, % at 12.6 µM | 360,000 tested, 1.2% active | AID 652154 | RMG-I TPO-luciferase reporter, SteadyGlo, 24 h;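 active = mean replicate inhibition at least 60% with every replicate also reaching 60%; inconclusive = only one of the two criteria is met; inactive = mean below 60% and not all replicates reaching 60%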;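 also: luciferase light reporting Pax8 driven TPO promoter activity; plate controls were median of neutral control wells for no effect and mitoxantrone controls for full effect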
LGR2 inh – inhibitors of bursicon-induced Drosophila LGR2 receptor cAMP signaling. HEK293 LGR2, CRE-luciferase, bursicon-stimulated, 4 h. inhibition, % at 9.99 µM. 380,000 tested, 0.35% active. AID 720647;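 active = drop in luminescence signal, shown as inhibition above about 50% in the replicate tests, limit read from the data, passing the limit was not always enough; inconclusive = probably only some replicates passing the limit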;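 also: agonist challenge used bursicon conditioned medium at about half maximal strength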
EWS-Fli inh – inhibitors of EWS/Fli oncoprotein transcriptional activity | 350,000 tested, 0.67% active | inhibition, % at 12.6 µM | A673 NR0B1-luciferase reporter, viability-normalised;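 active = mean inhibition of at least 50% after viability correction, with every replicate also passing that limit; inconclusive = mean reaches 50% but only one of two replicates passes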;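 also: firefly luciferase signal divided by Alamar Blue viability fluorescence both relative to DMSO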
TROY NFkB inh – inhibitors of TROY-dependent NF-kB signaling; Q293 LMP1-TROYcd NF-kB luciferase reporter, 4 h; inhibition, % at 10 µM; 360,000 tested, 0.98% active;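 active = compounds whose plate-normalised and pattern-corrected inhibition of the luciferase reporter signal at the single screening dose is 50% or more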
The depositor's hits bear a star; ? = inconclusive; · = no result given; ! = a repeat was not active. A selection: hits, their analogues and other compounds. The true share with any hit is near 2.8%.

SMILES	TWEAK Fn14 block	PAX8 inh HTS	LGR2 inh	EWS-Fli inh	TROY NFkB inh
Cc1ccc(-c2nnc(SCC(=O)Nc3ccccc3N3CCOCC3)o2)cc1	-10	-10	·	·	-24
O=C(C[C@H]1C=C[C@H](NC(=O)CCN2CCCCC2)[C@@H](CO)O1)Nc1ccc(-c2ccccc2)cc1	·	-4	-2	-9	·
COc1ccc(C2CC(c3ccccc3)=NN2C(=O)c2ccc(F)cc2)cc1 (configuration not stated)	-11	7	0	-8	-1
Cc1cccc(-c2ccc(C3[C@@H]4CN(C(=O)Nc5ccc(F)cc5)C[C@H]3N4)cc2)c1 (some centres not stated)	·	95*!	2	-6	·
O=C(N/N=C/c1ccc(-c2ccc([N+](=O)[O-])cc2)o1)c1cccnc1	-5	1	·	11	-15
CC(=O)Nc1cccc(-c2ccnc3c2CC(C(=O)NCc2cccs2)O3)c1 (configuration not stated)	-11	14	18	72*	20
C[C@H]1CN([C@@H](C)CO)C(=O)CCCn2nncc2CO[C@@H]1CN(C)C(=O)Nc1cccc(F)c1	·	·	1	-1	·
CCCOc1ccc(C(=O)c2ccccc2C(=O)OC2CCOC2=O)cc1OCCC (configuration not stated)	-17	-1	3	6	-8
O=C1C(Nc2ccc(O)cc2)=C/C(=N/S(=O)(=O)c2cccs2)c2ccccc21	95*	101*	100*	25	58*
O=C(Nc1cccc(O)c1)C(=O)Nc1ccccn1	76*	67*	78*	8	39
O=C(OCCN1CCCCC1)c1ccccc1Cl	-14	-3	·	·	-39
COc1ccc(NC(=O)Nc2cccc3c2O[C@H](CN(C)C(=O)NC(C)C)[C@@H](C)CN([C@@H](C)CO)C3=O)cc1	·	-11	8	6	·
Cc1c(N/N=C(\C#N)C(=O)c2ccc(Cl)cc2)c(=O)n(-c2ccccc2)n1C	-7	64*	12	·	-33
CO[C@H]1CN(C)C(=O)c2cc(NC(C)=O)ccc2OC[C@@H](C)N(C(=O)CN2CCOCC2)C[C@H]1C	·	·	13	-7	·
O=C(COC(=O)c1ccccc1C(=O)c1ccc(Cl)c([N+](=O)[O-])c1)NC1CC1	95*	33	105*	63*	65*
N#Cc1c2ccc([N+](=O)[O-])cc2[n+]([O-])n1-c1ccccc1	17	68*	12	62*	-4
Cc1ccc(Nc2cc(C)nn2-c2nc(C)cc(=O)[nH]2)cc1	108*	·	·	·	84*
COc1ccc(S(=O)(=O)Nc2cccc3c2O[C@H](CN(C)S(=O)(=O)c2ccccc2)[C@H](C)CN([C@@H](C)CO)C3=O)cc1	·	-6	-7	-13	·
Cc1ccc2[nH]c(-c3cccc(F)c3)cc(=O)c2c1	-31	9	-38	57*	-24
COc1ccccc1S(=O)(=O)N(C)C[C@@H]1Oc2cc(C#CCC3CCCC3)ccc2S(=O)(=O)N([C@@H](C)CO)C[C@@H]1C	·	76*	6	10	·
C[C@H]1CN([C@@H](C)CO)C(=O)c2cccc(N(C)C)c2O[C@@H]1CN(C)Cc1ccncc1	·	13	14	-12	·
Oc1ccc(/C=N/NC(=S)Nc2cccnc2)c(O)c1O	50*	17	4	-36	-17
C[C@H]1CN([C@@H](C)CO)C(=O)Cc2cc(NC(=O)Nc3ccc(C(F)(F)F)cc3)ccc2O[C@H]1CN(C)S(=O)(=O)c1ccc(F)cc1	·	40	-2	54*	·
COc1ccc(CCNC(=O)c2cc(C(=O)c3cc(C)ccc3O)cn(CCc3ccc(OC)cc3)c2=O)cc1	32	·	-3	·	33
C[C@@H]1CCCCO[C@@H](CN(C)C(=O)c2ccccc2)[C@@H](C)CN([C@@H](C)CO)C(=O)c2cc(NC(=O)NC3CCCCC3)ccc2O1	·	-16	0	-9	·
SMILES	TWEAK Fn14 block	PAX8 inh HTS	LGR2 inh	EWS-Fli inh	TROY NFkB inh
COc1cccc(S(=O)(=O)N[C@H]2C=C[C@@H](CC(=O)NC3CCC3)O[C@@H]2CO)c1	·	-4	7	-4	·
C[C@@H]1CCCCO[C@@H](CN(C)Cc2ccc(C(F)(F)F)cc2)[C@@H](C)CN([C@@H](C)CO)C(=O)c2cc(NC(=O)Nc3ccc(C(F)(F)F)cc3)ccc2O1	·	8	8	-11	·
COC(=O)Nc1nc2ccc(C(=O)c3cccs3)cc2[nH]1	-18	64*	11	64*	-10
CCOc1ccc(-c2nc(CSCC(=O)NCc3ccco3)c(C)o2)cc1	65*	·	·	·	37
C[C@@H]1CN([C@@H](C)CO)C(=O)c2cc(NC(=O)C3CCCCC3)ccc2O[C@@H](C)CCCCO[C@H]1CN(C)Cc1ccc(C(F)(F)F)cc1	·	26	14	9	·
O=C(c1ccc(S(=O)(=O)N2CCC(c3nc4ccccc4s3)CC2)cc1)N1CCOCC1	6	·	-7	·	12
C[C@@H]1CN([C@@H](C)CO)C(=O)CCCn2nncc2CO[C@@H]1CN(C)C(=O)Nc1ccc(-c2cccs2)cc1	3	34	-14	-10	-23
CCn1c(C)nc2cc(-c3nc4n(n3)Cc3ccccc3-4)ccc21	105*	·	·	·	·
COc1cc(/C=C/C(=O)N2CCC=CC2=O)cc(OC)c1OC	92*	105*	100*	70*	40
C[C@@H]1CCCCO[C@@H](CN(C)Cc2ccc(C(F)(F)F)cc2)[C@@H](C)CN([C@H](C)CO)C(=O)c2cc(NC(=O)Nc3ccc(F)cc3)ccc2O1	·	19	-9	3	·
O=C(NCc1ccco1)C1CC(c2cc(C(F)(F)F)cc(C(F)(F)F)c2)=NO1 (configuration not stated)	-2	5	-12	75*	10
C[C@@H]1CN([C@@H](C)CO)C(=O)CCCn2nncc2CO[C@H]1CN(C)S(=O)(=O)c1ccc(Cl)cc1	13	102*!	1	1	-2
CCOc1ccc(NC(=S)Nc2cccc3ccccc23)cc1	68*	-132	-48	-43	31
C[C@H](CO)N1C[C@H](C)[C@@H](CN(C)Cc2ccc(Cl)c(Cl)c2)Oc2ccc(N(C)C)cc2CC1=O	·	75*	-7	-1	·
O=C(Cc1ccccc1)NNC(=O)Nc1cccc(Cl)c1	1	·	·	·	2
C[C@@H]1CN([C@@H](C)CO)C(=O)Cc2cc(NS(=O)(=O)c3ccccc3)ccc2O[C@H]1CN(C)Cc1ccc(C(F)(F)F)cc1	·	92*	6	·	·
CCC/C(=C1/c2ccccc2C(=O)N1c1ccccc1)c1ccc2c(c1)OCCO2	13	36	-3	62*	11
CCNC(=O)[C@H]1[C@H](CO)[C@H]2Cn3c(ccc(-c4ccncc4)c3=O)[C@H]2N1Cc1cc(F)ccc1F	·	4	-22	·	·
Cc1ccc(S(=O)(=O)Nc2ccc3c(c2)CC(=O)N([C@@H](C)CO)C[C@@H](C)[C@H](CN(C)Cc2ccc(Cl)c(Cl)c2)O3)cc1	·	92*	31	19	·
CCCc1nnc(NC(=O)CNc2ccc(F)cc2)s1	81*	·	·	·	·
Cc1cc(C(=O)Nc2cccc3c2O[C@H](CN(C)S(=O)(=O)c2c(C)noc2C)[C@H](C)CN([C@H](C)CO)C3=O)n(C)n1	·	·	5	-8	·
O=C1CC(C(=O)N2CCCc3ccccc32)CN1c1ccc(Cl)cc1 (configuration not stated)	21	2	-4	·	7
O=C(N[C@H]1CC[C@@H](CCNC(=O)c2cnccn2)O[C@@H]1CO)c1ccc2c(c1)OCO2	·	-2	-11	-3	·
O=C(C[C@H]1CC[C@@H]2[C@H](COC[C@@H](O)CN2S(=O)(=O)c2cccc(Cl)c2)O1)Nc1ccc(-c2ccccc2)cc1	·	106*	-1	-2	·
COc1cc(OC)c(C(=O)O/N=C(\N)c2ccccn2)cc1OC	-24	-38	-19	-9	-26
COCC(=O)N1[C@@H]2CN(C(=O)c3cccc(OC)c3)c3ccccc3[C@@H]2[C@@H]1CO	·	-15	-13	-7	·
